TRHR ag = qHTS for Small Molecule Agonists and Allosteric Enhancers of Human TRH Receptor: Primary Screen for Agonists. Thyrotropin-releasing hormone receptor (Homo sapiens), P34981. TRHR cells, calcium flux fluo-8, FDSS agonist mode. activation, % at 2 µM. 360,000 compounds, 0.18% hits; note: 0% is about no effect
Target sequence (P34981 whole entry, looked up): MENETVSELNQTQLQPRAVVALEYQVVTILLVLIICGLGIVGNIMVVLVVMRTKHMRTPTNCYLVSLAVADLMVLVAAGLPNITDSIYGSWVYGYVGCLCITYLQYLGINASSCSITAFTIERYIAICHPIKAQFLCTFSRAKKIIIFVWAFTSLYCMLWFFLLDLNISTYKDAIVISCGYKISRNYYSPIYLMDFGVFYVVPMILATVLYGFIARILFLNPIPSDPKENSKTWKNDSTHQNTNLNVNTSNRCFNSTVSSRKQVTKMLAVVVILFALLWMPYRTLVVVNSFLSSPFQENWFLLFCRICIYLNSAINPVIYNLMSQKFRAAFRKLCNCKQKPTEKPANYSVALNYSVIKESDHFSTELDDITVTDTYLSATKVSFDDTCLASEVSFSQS
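Fluo-8-loaded TRHR cells; 10 s baseline, compound added, kinetic Ca2+ fluorescence read 1/s, agonist mode.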
TRHR enhancer = qHTS for Small Molecule Agonists and Allosteric Enhancers of Human TRH Receptor: Primary Screen for Enhancers; Thyrotropin-releasing hormone receptor (Homo sapiens), P34981; TRHR cells, fluo-8 calcium fluorescence, EC20 TRH enhancement; enhancement, % at 2 µM; 360,000 compounds, 0.66% hits; in the data active = enhancement above about 30%; note: 0% is about no effect
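Enhancer read-out: after compound pinning and an initial kinetic agonist-mode read, an EC20 of TRH (10 nM final) was injected and fluo-8 calcium signal (Ex 480/Em 530) followed at 1 s/cycle for 100 cycles in TRHR-expressing cells.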
D1 antag = Antagonist of Human D 1 Dopamine Receptor: qHTS; HEK293 TREx D1 cells, calcium flux, dopamine EC80; active compounds read low; D(1A) dopamine receptor (Homo sapiens), P21728; AID 504652, 2011; activity change, negative = inhibition, % at 10 µM; 360,000 compounds, 3.2% hits; in the data active = activity change below about -30%; note: % is set by controls: 0 for no effect and ±100 for the full control effect
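HEK293 T-REx cells expressing inducible, force-coupled D1 receptor; no-wash Ca dye, 30–90 min RT. Cmpd → 180 s read at 1 Hz → EC80 DA → 180 s read.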
D1 agonist = Allosteric Agonists of the Human D1 Dopamine Receptor: qHTS; D(1A) dopamine receptor (Homo sapiens), P21728; HEK293 T-REx D1 cells, calcium flux, agonist mode; activation, % at 2 µM; 360,000 compounds, 1% hits; note: 0% is about no effect
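Inducible HEK293 T-REx D1 cells, force-coupled to calcium signalling, were plated at 4000 cells/well with tetracycline and held overnight at 30 C. After no-wash calcium dye loading, compound-evoked calcium rise over 180 s flagged agonists.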
D1 PAM = Potentiators of Human D1 Dopamine Receptor: qHTS; potentiation, % at 10 µM; AID 504651, 2011; HEK293 TREx D1 cells, calcium flux, dopamine EC20 potentiation; 360,000 compounds, 0.036% hits; D(1A) dopamine receptor (Homo sapiens), P21728; in the data active = potentiation above about 30%; note: 0% is about no effect
An asterisk follows results filed as active; ! = a repeat was not active. Sampled rows, rich in hits. Any-hit rate of the full collection: about 4.6%. Cut-off read from the data, not from the text of the source, unless noted: active = activation above about 30%; inactive = the rest.

SMILES	TRHR ag	TRHR enhancer	D1 antag	D1 agonist	D1 PAM
CC(OC(=O)c1ccc(NC(=O)CC#N)cc1)C(=O)NCCC1=CCCCC1 (configuration not stated)	1	-5	-1	2	-2
Cc1ccc(NC(=O)C2CCCN2S(=O)(=O)c2cccc3cccnc23)cc1C (configuration not stated)	0	-3	-6	-2	-3
CCN1CCN(C(c2ccc(F)cc2)c2c(O)cc(C)n(CCOC)c2=O)CC1 (configuration not stated)	0	-1	4	0	3
O=C(COc1cccc2ccccc12)N/N=C/c1ccccc1OCc1ccc(C(=O)O)cc1	0	-5	-6	36*	1
Cc1cccc(N(C)S(=O)(=O)c2cc(-c3cnc(C4CC4)o3)ccc2C)c1	-1	7	-32*	19	1
COc1ccccc1OCc1nnc(-c2ccccc2)o1	-1	-2	2	-1	1
Cc1ccc(-n2ncc(C(=O)NC3CCCC3)c2C2CCN(C(=O)OC(C)(C)C)CC2)c(C)c1	-1	-16	4	-1	-2
COc1ccc(NC(=O)CN(C)C(=O)CCNS(=O)(=O)c2ccc(Br)cc2)cc1	0	10	-28	1	-8
COc1ccc(OC)c(C2=C/C(=C/c3ccccn3)C(=O)O2)c1	0	8	-56*	189*	-10
Cc1ccc(NC(=O)c2cccc3cccnc23)cc1	0	-1	-31*	0	-7
Cc1nc2cc(-c3cccc(F)c3)nn2c(C)c1CCC(=O)N1CCN(c2ccc(F)cc2)CC1	0	4	9	-1	-4
CCCNC(=S)Nc1ccc(S(N)(=O)=O)cc1	0	11	4	0	8
C/C(=N\NC(=O)CSc1nc2ccccc2o1)c1cccc(O)c1	0	9	-35*	6	-4
Cc1c(NC(=O)C(C)OC(=O)c2ccc(NC(=O)CC#N)cc2)c(=O)n(-c2ccccc2)n1C (configuration not stated)	0	11	-33*	2	1
Cc1ccc(C(=O)CSC2=C(C#N)C(c3ccco3)CC(=O)N2)c(C)c1 (configuration not stated)	9	-1	-58*	63*	-6
CS(=O)(=O)N(CC(=O)N1CCc2ccccc2C1)c1cccc([N+](=O)[O-])c1	0	32*	-78*	1	-4
O=C(CCN1C(=O)S/C(=C/c2ccccc2)C1=O)Nc1ccc(C(=O)O)c(O)c1	-1	-13	22	55*	18
CCOC(=O)c1ccc(N2CCN(c3cc(C)ccc3C)CC2)c(NC(=O)Nc2ccccc2)c1	0	2	4	1	1
NC1=NC(=Nc2ccc(S(=O)(=O)N3CCOCC3)cc2)c2ccccc21	0	-10	-33*	4	-3
COc1ccccc1N1CCN(CCCC(=O)c2ccc(F)cc2)CC1	0	22	-80*	6	-9
CCOc1ccccc1CNCc1ccc(F)cc1	1	-2	-31*	4	0
COc1ccc(NC(=O)c2cc3nc(-c4ccc(Cl)c(Cl)c4)cc(C(F)(F)F)n3n2)c(OC)c1	0	7	-66*	-2	0
COc1ccc(CNCCC(c2ccc(OC)cc2)c2ccccc2OC)cc1 (configuration not stated)	1	3	-4	30*	-1
CCCCN(CC)C(=O)C1CCC(CNS(=O)(=O)c2cccc3nsnc23)CC1 (configuration not stated)	-1	-6	-31*!	7	-4
CCc1nc2ccccc2n1CCCCOc1ccc(Cl)cc1	0	-4	-11	18	-2
SMILES	TRHR ag	TRHR enhancer	D1 antag	D1 agonist	D1 PAM
Cc1ccc(OCCSc2nc3ccc(NC(=O)c4ccc5c(c4)OCO5)cc3s2)cc1	1	1	6	0	-1
CCc1ccccc1NC(=O)c1cnc2sc(N3CCCC3)nn2c1=O	0	1	14	3	-4
COc1ccc(-c2cn3c(n2)sc2cc(C(=O)NC4CCCc5ccccc54)ccc23)cc1 (configuration not stated)	-1	-3	-13	0	-1
Cc1ccccc1NS(=O)(=O)c1ccc2[nH]cc(C(=O)NC3CCCCC3)c(=O)c2c1	0	-4	-43*	3	-8
OC(COc1ccc2cc(Br)ccc2c1)CN1CCCC1 (configuration not stated)	0	0	-66*	68*	-4
NS(=O)(=O)c1cc(C(=O)NC2CCSc3ccccc32)ccc1Cl (configuration not stated)	0	3	-15	1	-5
CCc1ccc2nc3sc(C(=O)O)cc3cc2c1	-1	0	36	255*	21
COc1ccc(/C=N/NC(=O)CO/N=C(\C)c2cccs2)cc1	1	-2	1	0	-4
CCCCN(CCCC)CC(O)Cn1cc(/C=C/C(=O)c2ccccc2)c2ccccc21 (configuration not stated)	2	1	-11	13	2
COc1ccc(OC)c(Nc2cc(C(=O)NCc3ccccc3)c3ccccc3n2)c1	-1	7	-80*	0	2
COc1cc(CCC(=O)N2CCN(c3ccc([N+](=O)[O-])cc3)CC2)cc(OC)c1OC	-1	-5	6	2	-1
CN(C)S(=O)(=O)N1CCN(CC(O)COc2ccc3cc(Br)ccc3c2)CC1 (configuration not stated)	1	-14	-49*	14	-7
CCCCNC(=O)Cn1cnc2sc(C)c(S(=O)(=O)N3CCN(c4ncccn4)CC3)c2c1=O	0	-5	-1	2	-8
COc1ccc(/C=C2\CCCc3c2nc2ccccc2c3C(=O)O)cc1OC	214*	16	-35*	236*	-9
CCCCS(=O)(=O)N1CCC(C(=O)NCC2CCCO2)CC1 (configuration not stated)	3	-8	-13	1	-5
COc1ccc(C(=O)Nc2ccc(N3CCCC3)cc2)cc1	0	-7	-8	0	4
O=C(NCCOc1ccccc1)c1cc(C(=O)NCCOc2ccccc2)cc([N+](=O)[O-])c1	0	-3	-40*	9	-7
O=C(CN1CC(=O)Nc2ccccc21)Nc1ccc(F)c(F)c1	-2	9	-39*	1	-15
COc1ccccc1/C=N/NC(=O)c1ccc(NC(=O)c2ccccc2Br)cc1	0	4	-28	10	-2
Cc1ccc(S(=O)(=O)NNC(=O)C2Cc3c(ccc4ccccc34)O2)cc1 (configuration not stated)	0	-4	-23	33*	-3
Cc1cccc(N(CC(=O)NCCSc2nc3ccccc3s2)S(=O)(=O)c2ccccc2)c1	0	8	5	1	0

From PubChem BioAssay
